Bioassay records (PubChem)
Dicer inh: human Dicer pre-microRNA cleavage inhibition; Q9UPY3; cat-ELCCA pre-miR-21 Dicer processing, chemiluminescence; hits give high values; z-score at 25 µM; hit rate 6% among 47,000; AID 1347074; in the data active = z-score above about 3, passing the limit was not always enough;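 also: plate controls were vehicle for no effect and no enzyme for full effect; higher signal means more uncleaved substrate so more Dicer inhibition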
The depositor's hits bear a star; ! = not confirmed by another sample. Only a selection was taken, and hits are over-represented in it overall.

SMILES	Dicer inh
CC(=O)CC(c1ccc([N+](=O)[O-])cc1)c1c(OC(C)=O)c2ccccc2oc1=O (centres undefined)	-0.15
CC12CCC3(C=C1CCC1C2CCC2(C)C(O)CCC12)OCCO3 (centres undefined)	0.81
O=C(c1ccco1)c1cn(CCCOc2ccccc2Cl)c2ccccc12	-1.2
CC(=O)c1ccc(Cl)c(-n2c(=S)[nH]c3ccccc3c2=O)c1	-0.99
COc1cccc(-n2c(/C=C/c3c[nH]c4ccccc34)nc3ccccc3c2=O)c1	3.4*
COc1ccc(CN2CCN(Cc3ccc(Cl)cc3)CC2)cc1Br	1.1
O=c1c2ccccc2[nH]c(=S)n1-c1ccc(F)c(Cl)c1	-1.5
Fc1ccc(CNCCc2c[nH]c3ccccc23)cc1F	1.3
CN1[C@H]2C[C@H](OC(=O)[C@H](CO)c3ccccc3)C[C@@H]1[C@@H](O)C2	0.7
CNC(=O)c1ccc(/C=C2/C(=O)C3CCN2CC3)cc1	0.24
C=C(C)Cc1c(C)nc(SCC(=O)C(C)(C)C)nc1OC(=O)N(C)C	1.9
CSc1nc(OC(=O)N(C)C)cc(-c2ccccc2)n1	3.7*
O=C(O)c1cn(Cc2ccc(Cl)cc2)c2ccccc12	0.07
O=C(NC1CN2CCC1CC2)c1cccc(Cl)c1 (centres undefined)	-0.41
NC(=NCCc1ccc(Cl)cc1)N[N+](=O)[O-]	2.1
O=C(NC1CCCCC1)Oc1cc2oc(=O)sc2cc1Cl	4.1*
N#CC(C#N)=NNc1c(Cl)cc(C(F)(F)F)cc1Cl	-0.79
c1coc(CNCCc2ccc3c(c2)OCO3)c1	7.7*
Cc1ccc(NC(=S)N2CCOC2c2cccnc2)cc1Cl (centres undefined)	0.89
OCC12COC3c4ccccc4C(OC1)N32 (centres undefined)	5.6*
CC1(C)CC(n2[nH]c(=O)c3c2NC(=O)CSC3c2ccc(Br)cc2)CCO1 (centres undefined)	-1.4
Cc1ccc(-n2c(=S)[nH]c3ccccc3c2=O)cc1	1.4
Clc1ccc(CN2CCN(Cc3ccccc3Cl)CC2)cc1	1.3
COc1cccc(-n2c(/C=C/c3ccco3)nc3ccccc3c2=O)c1	0.91
O=c1c2ccccc2[nH]c(=S)n1-c1ccc(F)cc1F	0.83
SMILES	Dicer inh
CC1(C)CN=C(Nc2ccccc2F)S1	-0.51
COc1ccc(NC(=S)NNC(=O)C2(O)CN3CCC2CC3)cc1 (centres undefined)	2.5
CC12CN3CC(C)(CN(C1)C3c1cccnc1)C2 (centres undefined)	0.19
CCCCCCn1c2ccc(C(=O)O)cc2c2cc(C(=O)O)ccc21	0.95
C/C(=C\c1ccc(Cl)cc1Cl)[N+](=O)[O-]	5.3
CC1CC2C/C(=N\O)CC1N(C)C2 (centres undefined)	-2.2
COc1cc(C2NN=C3C4CCN(CC4)C32)cc(OC)c1OC (centres undefined)	-0.41
Cc1ccc2[nH]c(=S)n(-c3ccc(Br)c(C)c3)c(=O)c2c1	1.7
COCc1cc(OC(=O)N(C)C)nc(Cc2c(Cl)cccc2Cl)n1	0.6
CC(=O)OC1CCC2(C)C3CCC4(C)C(OC(C)=O)CCC4C3CC(O)[C@@]2(O)C1 (some centres undefined)	0.87
O=C(C1CCCCN1)N1CCN(Cc2cccnc2)CC1 (centres undefined)	-0.7
Cc1ccc(-c2nc(OC(=O)N(C)C)cc(C(F)(F)F)n2)cc1Cl	0.06
Cc1ccc(CN2CCN(C(C)C)CC2)cc1	2.9
O=c1c2ccccc2nc(C(F)(F)F)n1-c1ccccc1	2.8
CCNCC(O)c1ccc([N+](=O)[O-])cc1 (centres undefined)	0.31
CCC1C(C#N)=C(N)Oc2c1c(=O)oc1ccccc21 (centres undefined)	-0.66
CN(C)CC1(CC(=O)O)CCCCC1	0.34
COc1ccc(CN2CCN(Cc3ccc(Br)cc3)CC2)cc1	-0.08
CCC1(C(=O)c2ccc(F)cc2)C2c3cc(Br)ccc3OC(=O)C21C(=O)OC (centres undefined)	3.4*
COc1ccc(Br)c(NC2=NCCS2)c1	-0.17
O=[N+]([O-])/C=C/c1cc(C(F)(F)F)cc(C(F)(F)F)c1	0.79
COCCOC(=O)C1=C(C)OC(N)=C(C#N)C12C(=O)Nc1ccccc12 (centres undefined)	3.8*
Cc1[nH]nc2c1C1(CCN(C)CC1)C(C#N)=C(N)O2	-8.2
C[C@]12CC[C@H](O)C[C@H]1CC[C@@H]1[C@@H]2CC[C@]2(C)[C@@H](C3=CC(=O)OC3)CC[C@]12O	0.23
COc1ccc(C=C2C(=O)C3CCN2CC3)cc1Br	1.1
SMILES	Dicer inh
COc1ccccc1N1CCN(Cc2ccccc2F)CC1	-1.6
O=c1c2ccccc2nc(/C=C/c2ccc(O)cc2)n1-c1ccc(O)cc1	1.7
O=c1c2ccccc2nc(/C=C/c2ccccc2)n1-c1cccc(O)c1	3.1*
S=C(Nc1ccc(Cl)cc1Cl)N1CCCC1c1cccnc1 (centres undefined)	-0.68
O=C(CNC1CCCCC1)c1ccc(O)c(O)c1	10*
COc1ccc(Br)cc1/C=C(\C)[N+](=O)[O-]	0.05
Cc1ccc(-n2c(/C=C/c3ccc([N+](=O)[O-])o3)nc3ccccc3c2=O)cc1	3*
COc1cccc(CN2CCN(Cc3cc(Br)ccc3O)CC2)c1	3.4*
CCNc1nc(NC(C)C)nc(SC)n1	1.1
CC(=O)N1N=C2C3CCN(CC3)C2C1c1cccc(F)c1 (centres undefined)	-0.66
Cc1ccc(NC2=NCCS2)cc1Cl	-1.1
c1ccc(CN2CCN(C3CCCCC3)CC2)cc1	3.1*
Cc1nc2ccccc2c(=O)n1-c1cc(F)c(F)cc1F	-0.79
O=c1c2ccccc2nc(/C=C/c2ccc([N+](=O)[O-])o2)n1-c1ccc(Br)cc1	2.3
O=c1oc2ccccc2c2c1C(c1ccc([N+](=O)[O-])cc1)c1c(c3ccccc3oc1=O)O2	3.7*
Clc1cc(Br)ccc1NC1=NCCS1	0.58
Clc1cccc(Cl)c1NC1=NCCS1	2.3
CCOc1ccccc1Oc1c(C)oc2cc(OC(=O)N(C)C)ccc2c1=O	1.3
O=C1/C(=C\c2ccc(C(F)(F)F)cc2)N2CCC1CC2	0.28
CCc1ccc(CN2CCN(Cc3cc(Br)ccc3O)CC2)cc1	0.95
O=C(NNC(=S)Nc1ccc(Cl)cc1)C1(O)CN2CCC1CC2 (centres undefined)	2.2
O=C(Nc1ccc(F)cc1)N1CC2C[C@H](C1)c1cccc(=O)n1C2	-0.26
CCC(C)n1[nH]c(=O)c2c1NC(=O)CSC2c1ccc(OC(C)C)cc1 (centres undefined)	-0.71
Clc1ccccc1CN1CCN(Cc2ccc3c(c2)OCO3)CC1	3.9*
COc1ccc(O)c(CN2CCN(Cc3ccc(Br)cc3)CC2)c1	5.1*
